Measured values published in PubChem BioAssay AID2284087 (EPA ToxCast).
The source made the active and inactive calls. Rule for the calls: active = hit-call score of the fitted dose curve at least 0.9, where 1 is the maximum; inactive = score below 0.9.

Target: human Flt-1 (VEGFR1) (FLT1) Receptor Tyrosine Kinase, FLT1 (gene 2321) (UniProt P17948)
Experiment: ERF_FR_ENZ_hFLT1: Eurofins (ERF) Enzymatic Radiometric [Km ATP] KinaseProfiler LeadHunter Assay for human Flt-1 (VEGFR1) (FLT1) Receptor Tyrosine Kinase
Method: ERF_FR_ENZ_hFLT1 is a biochemical, single-readout assay that uses extracted gene-proteins in a cell-free assay. Measurements were taken 0.25 hour after chemical dosing in a 96-well plate. See Flt-1 (VEGFR1) Human RTK Kinase Enzymatic LANCE Assay [Km ATP], Cerep.ERF_FR_ENZ_hFLT1 is an assay component calculated from the ERF_FR_ENZ_hFLT1 assay. It is designed to measure enzyme activity using a type of enzyme reporter as detected by fluorescence intensity with LANCE technology.Data from the assay component ERF_FR_ENZ_hFLT1 was analyzed at the assay endpoint, ERF_FR_ENZ_hFLT1, in the positive analysis fitting direction relative to DMSO as the negative control and baseline of activity. Using a type of enzyme reporter, loss-of-signal activity can be used to understand changes in enzymatic activity as they relate to gene FLT1. To generalize the intended target to other relatable targets, this assay endpoint is annotated to the kinase intended target family, where the subfamily is receptor tyrosine kinase.
Flt1 (h) is incubated with 8 mM MOPS pH 7.0, 0.2 mM EDTA, 250 uM […], 10 mM MgAcetate and [g- 33P]-ATP (specific activity and concentration as required). The reaction is initiated by the addition of the Mg/ATP mix. After incubation for 40 minutes at room temperature, the reaction is stopped by the addition of phosphoric acid to a concentration of 0.5%. […]

human Flt-1 (VEGFR1) (FLT1) Receptor Tyrosine Kinase, FLT1 (gene 2321), sequence (P17948 whole entry, looked up): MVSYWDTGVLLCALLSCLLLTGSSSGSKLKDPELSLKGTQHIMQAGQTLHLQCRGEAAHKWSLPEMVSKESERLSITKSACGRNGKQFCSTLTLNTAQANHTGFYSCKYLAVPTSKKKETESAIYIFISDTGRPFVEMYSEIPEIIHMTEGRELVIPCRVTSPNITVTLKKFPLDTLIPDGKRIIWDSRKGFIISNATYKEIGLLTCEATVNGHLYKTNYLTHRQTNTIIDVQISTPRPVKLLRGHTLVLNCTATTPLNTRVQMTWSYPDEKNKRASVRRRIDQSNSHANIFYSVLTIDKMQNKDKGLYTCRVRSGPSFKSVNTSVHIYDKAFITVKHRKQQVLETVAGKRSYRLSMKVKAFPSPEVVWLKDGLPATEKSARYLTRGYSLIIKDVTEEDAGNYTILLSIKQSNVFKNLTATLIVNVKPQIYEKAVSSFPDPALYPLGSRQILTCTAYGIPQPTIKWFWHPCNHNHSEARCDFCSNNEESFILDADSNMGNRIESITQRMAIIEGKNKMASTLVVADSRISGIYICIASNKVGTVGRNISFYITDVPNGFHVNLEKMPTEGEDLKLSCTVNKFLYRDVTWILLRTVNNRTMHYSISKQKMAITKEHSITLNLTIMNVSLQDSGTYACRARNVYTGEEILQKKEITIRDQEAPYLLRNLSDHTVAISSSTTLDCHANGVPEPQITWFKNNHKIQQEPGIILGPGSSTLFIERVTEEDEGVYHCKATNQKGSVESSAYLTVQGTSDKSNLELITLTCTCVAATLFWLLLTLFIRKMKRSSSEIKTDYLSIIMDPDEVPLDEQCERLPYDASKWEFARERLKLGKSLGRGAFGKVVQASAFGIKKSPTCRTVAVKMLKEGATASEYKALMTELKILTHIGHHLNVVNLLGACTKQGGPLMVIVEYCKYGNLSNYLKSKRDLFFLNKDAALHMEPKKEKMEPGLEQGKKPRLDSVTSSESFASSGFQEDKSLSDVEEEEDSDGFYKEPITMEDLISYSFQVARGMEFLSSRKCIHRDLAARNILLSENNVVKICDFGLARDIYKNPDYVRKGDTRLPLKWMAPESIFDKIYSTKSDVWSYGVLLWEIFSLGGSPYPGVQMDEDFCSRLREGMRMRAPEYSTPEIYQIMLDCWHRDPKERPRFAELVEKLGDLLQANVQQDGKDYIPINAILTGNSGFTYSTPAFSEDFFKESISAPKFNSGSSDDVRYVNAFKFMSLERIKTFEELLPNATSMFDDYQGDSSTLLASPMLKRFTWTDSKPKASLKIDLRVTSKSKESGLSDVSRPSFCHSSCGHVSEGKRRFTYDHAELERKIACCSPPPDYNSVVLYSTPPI

Compound	outcome
O=C(/C=C/c1ccc(O)cc1)CC(=O)/C=C/c1ccc(O)cc1	inactive
